Experimental data from the supplement of paper PMC6555819.

Key:
Assay in all cases: PBM binding z-score (relative to random genomic background probes); higher = stronger binding; sequences stand for … in GC…GCGATTGACAGCGTAGAATGAAGG
[1] = test system: FXR:RXRa (NR concentration 270 nM, RXRa partner concentration 90 nM)
Method in brief: (§1)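 On custom Agilent 4×180K arrays, double-stranded probes with 34-nt variable regions carried direct-repeat seeds, single-nucleotide variants, half-site ablations or random human genomic background. Ligand-free nuclear receptor dimers were applied for 1 h, and binding was read with antibodies against each partner (one per run). Binding z-scores come from regression-normalized fluorescence, with the random background probes as reference.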

[2] = test system: LXRa:RXRa (NR concentration 270 nM, RXRa partner concentration 90 nM)
Method in brief: as §1

[3] = test system: LXRa homodimer (NR concentration 270 nM)
Method in brief: as §1

[4] = test system: LXRb:RXRa (NR concentration 270 nM, RXRa partner concentration 90 nM)
Method in brief: as §1

[5] = test system: LXRb homodimer (NR concentration 270 nM)
Method in brief: as §1

[6] = test system: PPARa:RXRa (NR concentration 270 nM, RXRa partner concentration 90 nM)
Method in brief: as §1

[7] = test system: PPARg:RXRa (NR concentration 180 nM, RXRa partner concentration 90 nM)
Method in brief: as §1

[8] = test system: PPARg:RXRa 270nM:90nM, anti-RXR (NR concentration 270 nM, RXRa partner concentration 90 nM)
Method in brief: as §1

[9] = test system: PPARg:RXRa 30nM:10nM, anti-RXR (NR concentration 30 nM, RXRa partner concentration 10 nM)
Method in brief: as §1

[10] = test system: PPARg:RXRa 90nM:30nM, anti-RXR (NR concentration 90 nM, RXRa partner concentration 30 nM)
Method in brief: as §1

[11] = test system: PPARg:RXRa DBDmut IVT, anti-RXR (DBD mutation: RXRa K156A/R161A, NR concentration 270 nM, RXRa partner concentration 90 nM)
Method in brief: as §1

[12] = test system: PPARg:RXRa IVT, anti-PPARg (NR concentration 270 nM, RXRa partner concentration 90 nM)
Method in brief: as §1

[13] = test system: PPARg DBDmut:RXRa IVT, anti-PPARg (DBD mutation: PPARg1 K132A/R137A, NR concentration 270 nM, RXRa partner concentration 90 nM)
Method in brief: as §1

[14] = test system: PPARg DBDmut IVT, anti-PPARg (DBD mutation: PPARg1 K132A/R137A, NR concentration 270 nM)
Method in brief: as §1

[15] = test system: PPARg homodimer (NR concentration 180 nM)
Method in brief: as §1

[16] = test system: PXR:RXRa (NR concentration 270 nM, RXRa partner concentration 90 nM)
Method in brief: as §1

[17] = test system: PXR homodimer (NR concentration 270 nM)
Method in brief: as §1

[18] = test system: RARa:RXR (NR concentration 270 nM, RXRa partner concentration 90 nM)
Method in brief: as §1

[19] = test system: RARa homodimer (NR concentration 270 nM)
Method in brief: as §1

[20] = test system: RARb:RXRa (NR concentration 270 nM, RXRa partner concentration 90 nM)
Method in brief: as §1

| Sequence | PBM binding z-score [1] | PBM binding z-score [2] | PBM binding z-score [3] | PBM binding z-score [4] | PBM binding z-score [5] | PBM binding z-score [6] | PBM binding z-score [7] | PBM binding z-score [8] | PBM binding z-score [9] | PBM binding z-score [10] | PBM binding z-score [11] | PBM binding z-score [12] | PBM binding z-score [13] | PBM binding z-score [14] | PBM binding z-score [15] | PBM binding z-score [16] | PBM binding z-score [17] | PBM binding z-score [18] | PBM binding z-score [19] | PBM binding z-score [20] |
| --- | --- | --- | --- | --- | --- | --- | --- | --- | --- | --- | --- | --- | --- | --- | --- | --- | --- | --- | --- | --- |
| ACTTACGGGTCAACGAGGTTAAAGCACGCGTATA | 7.3 | 5.07 | 0.882 | 4.97 | 0.527 | 6.09 | 6.14 | 5.57 | 2.44 | 4.29 | 3.22 | 4.19 | 0.985 | 1.02 | 2.28 | 5.38 | 3.33 | 5.36 | 0.479 | 4.53 |
| ACTATTAGTCGACTTAGGGCAACCGATACGACGC | -0.365 | -0.211 | -0.355 | -0.374 | 0.47 | -0.446 | 0.825 | 0.138 | 0.0617 | 0.0451 | 0.19 | 0.646 | 0.629 | 1.12 | -0.309 | -0.188 | -0.351 | 0.128 | -0.494 | 0.711 |
| CGAACGAGGGCATGGGTTGATAGCAAATGCCGAT | 0.548 | 0.397 | -0.228 | 0.329 | -0.69 | 2.01 | 3.1 | 3.6 | 1.43 | 3.25 | 2.5 | 2.69 | -0.338 | 0.301 | 0.704 | 0.517 | 0.232 | 0.938 | -0.224 | 2.05 |
| CTCGAGAGGTCGTGCTCAGGTGAGTATACCAAAC | 3.66 | 2.94 | -0.247 | 3.32 | -0.109 | 4.28 | 1.58 | 2.21 | 0.228 | 1.11 | 0.51 | 1.53 | -0.297 | -0.226 | 0.544 | 3.09 | 0.214 | 3.6 | -0.876 | 2.79 |
| CTCGAAAGGTCGGTTGCGGTGAGTATACGGATAA | 2.08 | 1.5 | 0.16 | 1.38 | 0.241 | 2.17 | 0.168 | 0.893 | 0.195 | 0.654 | 0.303 | 0.901 | 0.157 | 0.202 | 0.797 | 1.4 | -0.173 | 1.62 | -0.203 | 2.92 |
| ATCGAAAGGTCGTGAGGTGAGTAGACAGAAAGGC | 5.21 | 4.15 | 0.0462 | 2.98 | 0.701 | 4.93 | 3.83 | 4.25 | 1.29 | 3.08 | 0.467 | 2.39 | 0.658 | 0.706 | 1.44 | 3.07 | 0.328 | 4.15 | 0.372 | 3.9 |
| GCATATAGGTAATGCAAGGTGAAAGTCCGATTGT | 0.366 | 1.83 | -0.0493 | 0.568 | -0.489 | 1.74 | 1.05 | 1.15 | 0.286 | 0.74 | 4.12 | 3.49 | 0.246 | 0.658 | 0.642 | 0.573 | 0.208 | 1.73 | 0.262 | 0.407 |
| ATCTCTAGGTAAGAATCAGTTCAGTGAAGAACGC | 0.825 | 0.702 | 0.74 | 0.521 | 0.992 | 0.326 | 0.0299 | 0.324 | 0.4 | 0.435 | 1.32 | 0.899 | 0.992 | 1.06 | 1.4 | 1.05 | 1.2 | 0.793 | 2.09 | 0.435 |
| GCTTGTAGATTAAGGTTAAGAAAGACTAAGCTAA | 0.292 | 0.89 | -0.399 | 0.611 | -0.832 | 1.32 | 0.216 | 0.627 | -0.258 | 0.49 | -0.0536 | 0.119 | 0.205 | -0.0743 | 0.0936 | 0.375 | -0.332 | 1.01 | 0.194 | 0.875 |
| CCTCGGAGGACAACAGTAGGTCAGAGCTGCCAGA | 0.249 | 0.959 | 1.04 | 0.175 | -0.765 | 1.37 | 0.475 | 0.552 | -0.754 | 0.0572 | 1.42 | 2.02 | -1.19 | -2.12 | 0.785 | 0.462 | -0.203 | 0.798 | -0.275 | 2.05 |
| CAAACTAGGTCACAGGAAGGTCAAAGTCCGCATG | 5.68 | 6.01 | 4.15 | 4.78 | 1.18 | 6.19 | 9.73 | 7.57 | 5.77 | 7.73 | 8.64 | 8.8 | 3.59 | 2.12 | 6.59 | 5.73 | 1.51 | 7.15 | 2.2 | 4.93 |
